According to PubChem BioAssay (EPA / NIEHS):
Activity calls are given as the source filed them. The calls were made as follows: active = hit-call score of the fitted dose curve at least 0.9, where 1 is the maximum; inactive = score below 0.9.

The compounds below were run on Macrophage colony-stimulating factor (MCSF), CSF1 (gene 1435) (assay: BSK_LPS_MCSF: BioMAP Diversity Plus: LPS Assay for Macrophage colony-stimulating factor (MCSF) Biomarker Activity (AID 2283083)). Details: primary human HUVEC with PBMC; actives raise or lower the signal.
Experimental: BSK_LPS is a cell-based, multiplexed-readout assay that uses umbilical vein endothelium and peripheral blood mononuclear cells, a human vascular primary cell co-culture, with measurements taken at 24 hours after chemical dosing in a 96-well plate.BSK_LPS_MCSF is an assay component measured in the BSK_LPS assay. It measures M-CSF antibody related to regulation of gene expression using ELISA technology.Data from the assay component BSK_LPS_MCSF was analyzed into 1 assay endpoint. This assay endpoint, BSK_LPS_MCSF, was analyzed with bidirectional fitting relative to DMSO as the negative control and baseline of activity. Using a type of binding reporter, gain or loss-of-signal activity can be used to understand changes in the signaling as they relate to the gene CSF1. Furthermore, this assay endpoint can be referred to as a primary readout, because this assay has produced multiple assay endpoints where this one serves a signaling function. To generalize the intended target to other relatable targets, this assay endpoint is annotated to the cytokine intended target family, where the subfamily is colony stimulating factor.
The levels of cell surface (or secreted, indicated by the prefix "s") biomarker endpoints were measured by ELISA. Overt cytotoxicity to cells in confluent adherent cultures (all systems other than the BT system) was assessed by measuring total protein levels using sulforhodamine B (SRB) staining in parallel cultures at the time of biomarker measurements, indicated as SRB endpoints. For proliferation assays for adherent cell types, individual cell types are cultured at sub-confluence and relative cell numbers quantified by SRB staining at time points optimized for each system (48 h: 3C and CASM3C systems; 72 h: BT and HDF3CGF systems; 96 h: SAg system). SRB was performed by staining cells with 0.1% SRB after fixation with 10% TCA and reading wells at 560 nm.Viability and proliferation of PBMC (T cells) was quantified by Alamar Blue reduction for the SAg and BT systems. For PBMC viability (referred to as PBMC Cytotoxicity within the assay endpoint names), cells were plated (75,000/well in a 96-well plate) and then chemical samples added for 1 h before addition of activators, SEB and TSST-1 (20 ng/mL final concentration each). Cells were incubated for 90 h. Then, Alamar Blue (20 uL/well) (Invitrogen, Cat DAL1100) was added for 6 h, and the plates were read with a fluorescence microplate reader at 546/580 nm (excitation/emission). For PBMC proliferation, cells were plated and activated as above but incubated for only 16 h prior to addition of Alamar Blue. Plates were read after 6 h.

SMILES	AC50	outcome
Cc1ccccc1OP(=O)(Oc1ccccc1)Oc1ccccc1	20 µM (active)	
OC(Cc1ccccc1Cl)(Cn1cncn1)C1(Cl)CC1 (stereo not given)		inactive
CCOP(=O)(OCC)OC(=CCl)c1ccc(Cl)cc1Cl	22.5 µM (active)	
Oc1ccc(Cc2ccc(O)cc2)cc1		inactive
Clc1cccc(Cl)c1		inactive
Oc1c(Br)cc(Br)cc1Br		inactive
CN(C)C(=S)S		inactive
Cc1cc(Cl)ccc1OC(C)C(=O)O (stereo not given)		inactive
O=[N+]([O-])c1cccc2ccccc12		inactive
CC(C)(COCC1CO1)COCC1CO1 (stereo not given)		inactive
CCN(CC)C(=O)C(Cl)=C(C)OP(=O)(OC)OC		inactive
O=C(O)C1(c2ccc3c(c2)OC[C@H](Cc2ccc(-c4ccccc4)cc2)[C@H]3O)CCCC1		inactive
Cc1ccc2nc3sc(=O)sc3nc2c1		inactive
Oc1cccc(-c2ccccc2)c1		inactive
Cc1ccccc1OP(=O)(Oc1ccccc1C)Oc1ccccc1C	11.2 µM (active)	
c1ccc2sc(SNC3CCCCC3)nc2c1		inactive
O=S(=O)(C(Cl)(Cl)Cl)C(Cl)(Cl)Cl	1.83 µM (active)	
CCOC(=O)CC(=O)CCl	20 µM (active)	
CCC(C)(C#N)N=NC(C)(C#N)CC (stereo not given)		inactive
OCCCCO		inactive

SMILES	AC50	outcome
Cc1cc(Cl)ccc1N		inactive
CCCCCCCCCCCCc1cccc(S(=O)(=O)O)c1		inactive
OCCN(CCO)CCO		inactive
C=CC(Cl)CCl (stereo not given)		inactive
CCOC(=O)CCN(SN(C)C(=O)Oc1cccc2c1OC(C)(C)C2)C(C)C		inactive
CCCCOC(=O)COC(=O)c1ccccc1C(=O)OCCCC		inactive
O=C1C=CC(=O)c2ccccc21	1.82 µM (active)	
Cc1cc(C(C)(C)c2ccc(O)c(C)c2)ccc1O	15.1 µM (active)	
O=C(N[C@H]1CN2CCC1CC2)c1ccc2c(c1)OCCO2		inactive
CCOC(=O)C(SP(=S)(OC)OC)c1ccccc1 (stereo not given)		inactive
NC(=O)CCl		inactive
O=C(Cc1ccccc1)OCCc1ccccc1		inactive
COc1ccccc1N		inactive
O=C(O)COc1cc(Cl)c(Cl)cc1Cl		inactive
CCCCCCCCCCCCN(C)C		inactive
Nc1c(Oc2ccccc2)cc(O)c2c1C(=O)c1ccccc1C2=O		inactive
COCC(=O)N(c1c(C)cccc1C)[C@H](C)C(=O)OC		inactive
CC(C)(C)c1cc([N+](=O)[O-])cc(C(C)(C)C)c1O	0.452 µM (active)	
OC(Cc1ccccc1Cl)(Cn1[nH]cnc1=S)C1(Cl)CC1 (stereo not given)		inactive
Oc1cc(Cl)c(Cl)cc1Cl	20 µM (active)	
